High-throughput results (PubChem BioAssay)
D3 antag – D3 dopamine receptor (human) antagonism; P35462; D3R cells, DiscoveRx beta-arrestin luminescence, antagonist mode; active compounds read low; max response, negative = inhibition, %; 360,000 tested, 2.5% active; in the data active means max response below about -50%; inconclusive means no clear call, values can overlap the other calls; further: on the % scale 0 is the no-effect control and ±100 the full control effect
Target sequence (P35462 whole entry, looked up): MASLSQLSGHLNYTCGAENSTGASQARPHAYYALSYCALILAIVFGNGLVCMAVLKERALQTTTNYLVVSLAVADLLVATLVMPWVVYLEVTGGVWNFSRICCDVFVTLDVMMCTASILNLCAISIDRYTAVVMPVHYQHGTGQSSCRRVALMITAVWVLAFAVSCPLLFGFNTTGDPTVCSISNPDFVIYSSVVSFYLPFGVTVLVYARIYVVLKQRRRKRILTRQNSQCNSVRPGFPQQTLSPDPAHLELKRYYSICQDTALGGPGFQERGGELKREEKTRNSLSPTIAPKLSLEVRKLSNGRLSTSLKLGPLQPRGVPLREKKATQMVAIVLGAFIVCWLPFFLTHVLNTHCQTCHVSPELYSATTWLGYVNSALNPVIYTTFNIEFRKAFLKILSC
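Cells plated overnight at 1500 cells/well, then exposed to library compounds with dopamine controls for 90 minutes at 37 degrees C. DiscoveRx reagent added for 30–60 minutes at room temperature; luminescence read, quantitative HTS format.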
D3 ag – D3 dopamine receptor (human) agonism | max activation, % | P35462 | AID 652048 | 410,000 tested, 0.58% active | D3R DiscoveRx beta-arrestin cells, luminescence, 90 min; in the data active means max activation above about 30%; further: 0% is about no effect
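Agonist mode: compounds and dopamine controls were applied to plated cells for 90 min at 37 degrees C after an overnight attachment at 1500 cells/well. Luminescent read-out followed 30 - 60 minutes at room temperature with DiscoveRx detection reagent.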
a7 integrin act – integrin-mediated muscular dystrophy alleviation activation | alpha7betagal myoblasts, beta-gal FDG fluorescence, 48 h | Potency, µM (highest dose often 38.3 µM), without a hit: at the top dose activation, hits mostly activators | 350,000 tested, 0.064% active | AID 624291;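 further: potency means the concentration at half of the fitted maximal effect; 100% = response of the positive control SU9516; nearly all actives have a fitted effect of over 60% in size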
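Alpha7betagal+/- myoblasts (passage 13) were plated 16-24 hr, then exposed to compounds (1:260 dilution of DMSO stock) for 48 hours at 37C. After MPER lysis, β-galactosidase reporter activity was read as FDG fluorescence (ex 480/em 540) after 30 minutes.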
IL-1B inflam inh – inhibitors of inflammasome signaling (IL-1 beta secretion). 360,000 tested, 4.7% active. activity change, % at 57.5 µM. THP-1 LPS/ATP IL-1B secretion, AlphaLISA, 16 h; active compounds read low; in the data active means activity change below about -50%; inconclusive means mostly about -30% to -49%; further: on the % scale 0 is the no-effect control and ±100 the full control effect
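THP-1 cells pretreated 1 hr with compounds (up to 57.5 uM final), then stimulated with LPS (250 ng/mL final) plus ATP (1.25 mM final); secreted IL-1B measured by AlphaLISA after 16 hr, decreased signal indicating inhibition.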
ATXN2 expr inh – inhibitors of ATXN2 expression. HEK-293 ATXN2-luciferase reporter, luminescence, 24 h. Potency, µM (doses to about 57 µM), for the others: at the top dose activity change, negative = inhibition, most hits filed as inhibitors. 360,000 tested, 0.72% active; further: potency means the concentration at half of the fitted maximal effect; on the % scale 0 is the no-effect control and ±100 the full control effect; nearly all actives have a fitted effect of over 55% in size
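ATXN2-luciferase reporter cells (luciferase flanked by upstream and downstream ATXN2 gene portions) were treated 24 h at 37 °C with compounds at up to 57 uM. SteadyGlo luminescence gave expression; GF-AFC fluorescence gave viability.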
ATXN viability – reduces viability in counter-screen for ATXN expression inhibitors; S2 cells (HEK-293 line with an ATXN2-luciferase reporter) viability, CellTiter-Fluor protease fluorescence, 24 h; Potency, µM (titrated, usually from 56.7 µM), actives largely listed as cytotoxic; 400,000 tested, 0.49% active; AID 651635; further: potency means the concentration at half of the fitted maximal effect; nearly all actives have a fitted effect of over 40% in size
* = called active by the depositor; i = inactive; ? = inconclusive; . = no result shown; [ ] = another dose, or the depositor's remark. Hits are enriched below; roughly 7% of the tested compounds scored in any of these assays. Unless noted, the call rests on the fitted dose curve; in most records, active means well fitted curve in the direction sought with a large enough effect; inconclusive means small, poorly fitted or top-dose-only effect, or another doubt; inactive means no such curve, though single readings can be large; an effect the other way counts as inactive or inconclusive.

SMILES | D3 antag | D3 ag | a7 integrin act | IL-1B inflam inh | ATXN2 expr inh | ATXN viability
COC(=O)c1cc2c(n1S(=O)(=O)c1ccc(C)cc1)C(=O)C(=O)c1[nH]cc(C(=O)OCc3ccccc3)c1-2 | -12.6 | -15.3 | 0.0% | -84.9* | 2.99µM* | 4.74µM*
Cc1cc(Cl)c(S(=O)(=O)N2CCCCCC2)cc1OCC(=O)NC1CCCCC1 | 31.2 | 0.0 | 2.2% | -6.4 | . | .
O=C(O)c1c[nH]c2cc(C(F)(F)F)ccc2c1=O | 3.3 | 4.3 | 3.2% | 16.9 | -4.2% | i
COC(OC)c1ccnc(-c2ccc(OC(=O)c3ccc(F)cc3)cc2)n1 | -10.5 | -0.9 | ? | 7.4 | -4.9% | i
NC(=O)c1ccccc1NC(=O)CS(=O)(=O)Cc1ccccc1 | 2.8 | -4.6 | 16.2% | 3.7 | -25.5% | i
Fc1ccc(NC(=S)NCCc2ccc(Cl)cc2)cc1 | -14.1 | -3.6 | -20.9% | 0.0 | 27.6% | i
Cc1cc(OC(C)C(=O)NC2CCN(Cc3ccccc3)CC2)c2c(C)cc(=O)oc2c1 (stereo not given) | -62.0* | -17.6 | -22.0% | 15.2 | 1.1% | i
O=C(OCC(=O)N1CCCc2ccccc21)c1ccccc1[N+](=O)[O-] | -0.7 | -2.0 | 8.8% | -17.7 | 40.6% | i
CC(C)(C)c1ccc(OCCON2C(=O)CCC2=O)c(Cl)c1 | -25.0 | 0.5 | 5.2% | 5.4 | -28.6% | i
COc1ccc(C(CNC(=O)c2ccc(-c3nc4ccccc4s3)o2)N2CCCC2)cc1 (stereo not given) | -83.4* | -19.7 | -36.2% | -16.1 | -9.6% | ?
c1ccc(-n2nnnc2Oc2ccc(-n3ccnc3)cc2)cc1 | -9.7 | 0.9 | -22.1% | -64.4* | -10.4% | i
CCCN1Cc2cccc(C(=O)Nc3ccc(CN4CCCC4)cc3)c2C1=O | -19.0 | -1.4 | -33.8% | -56.0* | 3.1% | i
C/C(=N\NC(=O)c1ccccc1-n1cccc1)c1ccccn1 | ? | -9.7 | -55.0% | 111.8 | . | 2.82µM*
CCCCSc1nc2c(cnn2-c2ccccc2)c(=O)n1N | 1.5 | 1.5 | 6.8% | -50.5* | . | i
Cc1ccc(NC(=O)C(C)c2ccc([N+](=O)[O-])cc2)cc1Cl (stereo not given) | 9.3 | -0.5 | -4.3% | -104.0* | -18.3%[11.3 µM] | i
CC1=C[C@H](O)CC(C)(C)[C@H]1/C=C/C(C)=C/C=C/C(C)=C/C=C/C=C(C)/C=C/C=C(C)/C=C/C1=C(C)C[C@@H](O)CC1(C)C | . | -0.5 | . | . | . | .
O=C(CSc1ncccn1)NCC1CCCO1 (stereo not given) | 8.6 | 1.1 | -1.8% | 11.0 | -0.9% | i
CCOC(=O)C1(Cc2ccccc2)CCN(Cc2cn(CC(=O)OC)c3ccccc23)CC1 | 2.1 | -10.1 | 7.2% | 15.3 | -2.4% | i
O=C(Nc1ccccc1N1CCCCC1)C1CCN(S(=O)(=O)c2cccc(C(F)(F)F)c2)CC1 | -0.7 | 4.1 | -6.7% | 5.1 | 3.3% | i
FC(F)(F)c1cccc(N2CCN(CC3CC=CCC3)CC2)c1 (stereo not given) | -65.6* | -17.4 | -4.8% | 14.4 | -19.5% | i
CC(C)(C)N(NC(=O)Nc1ccc(Cl)c(Cl)c1)C(=O)c1ccccc1 | 3.3 | 0.6 | -27.2% | -50.9* | ? | ?
CCC(C)(C)n1nnnc1CN1CCN(c2nc3cc(OC)ccc3cc2C#N)CC1 | 1.7 | 4.1 | -14.5% | -55.5* | ? | i
C[C@H](NC(=O)CCCn1nnc2ccccc2c1=O)C(=O)O | -1.8 | 0.0 | 8.5% | -3.2 | 15.9% | i
NC(=O)C1CC(=O)N(c2ccc(OCC(=O)Nc3ccc(Cl)cc3)cc2)C1 (stereo not given) | -12.0 | -5.4 | ? | 15.1 | -19.5% | i
CC(Cc1cccs1)NC(=S)Nc1ccc(Cl)cc1 (stereo not given) | -6.5 | -1.3 | -55.2% | -96.2* | -26.2% | i
COc1ccc(NC(=O)CN2CCC(C)CC2)cc1 | -69.1* | -19.7 | 30.6% | 13.4 | 14.3% | i
COCC(=O)Nc1cc(Cl)ccc1C | 8.6 | -1.6 | 0.6% | 13.1 | -21.6% | i
O=C(COc1ccc2c3c(c(=O)oc2c1)CCC3)N[C@@H](Cc1ccccc1)C(=O)O | 11.6 | 33.2* | 1.0% | 11.2 | 1.8% | i
O=C(CN1CCN(S(=O)(=O)c2ccc(F)c(Cl)c2)CC1)N1CCOCC1 | -10.8 | -7.9 | -13.1% | 11.3 | 2.3% | i
